The entries come from a sample that favours hits as a whole.
TbREL1 primary: TbREL1 inhibition, primary screen | P86926 | TbREL1 RNA ligation, FRET fluorescence | inhibition, % at 9.66 µM | 89,000 tested, 0.49% active | AID 1117264;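 active = inhibition above the mean inhibition across all screened compounds plus 3 SD, cut at about 11% in these data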
Target sequence (P86926 whole entry, looked up): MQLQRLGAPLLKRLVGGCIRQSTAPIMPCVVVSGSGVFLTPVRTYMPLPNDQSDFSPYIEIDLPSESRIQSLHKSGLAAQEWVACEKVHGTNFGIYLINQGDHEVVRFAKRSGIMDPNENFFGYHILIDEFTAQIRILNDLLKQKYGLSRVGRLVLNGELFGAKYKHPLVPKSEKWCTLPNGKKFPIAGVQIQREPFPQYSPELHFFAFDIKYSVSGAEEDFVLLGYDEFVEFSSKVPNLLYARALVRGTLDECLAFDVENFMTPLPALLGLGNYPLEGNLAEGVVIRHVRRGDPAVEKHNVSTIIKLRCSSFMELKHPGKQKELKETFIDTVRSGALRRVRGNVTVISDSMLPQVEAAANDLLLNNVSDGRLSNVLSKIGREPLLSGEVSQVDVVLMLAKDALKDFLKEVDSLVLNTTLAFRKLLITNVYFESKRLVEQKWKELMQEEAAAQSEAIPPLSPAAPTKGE
TbREL1 conf: TbREL1 inhibition, confirmation; shares compounds with TbREL1 primary; TbREL1 RNA ligation, FRET fluorescence; inhibition, % at 9.66 µM; 390 tested, 37% active; AID 1117282;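 active = mean inhibition across replicates above a set limit taken from the earlier primary screen, cut at about 11% in these data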
A number is an active result; 0 = inactive.

SMILES | TbREL1 primary | others
CCCCN1CCN(C2=Nc3ccccc3Sc3ccccc32)CC1 | 0
COc1ccc(C(=O)Nc2cc(Cl)c(Br)cc2C(=O)O)cc1 | 0
O=C(Nc1ccc2c(c1)OCO2)C1Cc2c(-c3ccccc3Oc3ccccc3)ccnc2O1 (stereo unspecified) | 0
COC(=O)C1=C(C)N(c2ccccc2)C(=S)NC1c1ccccc1C(F)(F)F (stereo unspecified) | 0
Clc1ccc(-c2nnc(SCc3cccc4ccccc34)n2Cc2ccco2)cc1 | 0
CC(C)N1CCCCC(NC(=O)c2cccs2)C1=O (stereo unspecified) | 0
CCOC(=O)N1CCN(C(=O)C[C@H]2C[C@@]3(C(=O)OC)C(=C[C@H](C4CCCC4)O[C@@H]3C)N(Cc3ccco3)C2=O)CC1 | 0
CCN=C1NC(c2ccc(C(F)(F)F)cc2)C(C(=O)OC)=C(C)N1Cc1cccc(C(F)(F)F)c1 (stereo unspecified) | 0
COC(=O)C1=C(C)N(Cc2ccc(C(F)(F)F)cc2)C(=NCc2ccccc2C(F)(F)F)NC1c1ccc(Cl)cc1 (stereo unspecified) | 11 | TbREL1 conf=16
COC(=O)c1cccc(Cn2ccc3ccc(-c4ccc5ccn(C(=O)c6cccc(OC)c6)c5c4)cc32)c1 | 0
O=C(CCN1C(=O)S/C(=C/c2ccccc2)C1=O)Nc1ccc(O)c(C(=O)O)c1 | 14 | TbREL1 conf=15
CC(C)N1CCCCC(NC(=O)c2ccccc2)C1=O (stereo unspecified) | 0
O=C(O)c1cnn2c(C(F)(F)F)cc(-c3ccco3)nc12 | 0
CCCOc1ccc(C(F)(F)F)cc1NC(=O)CN1C(=O)C(=O)N(CC)C1=O | 0
O=C(c1ccc(F)cc1)C1CCN(c2ncnc3sccc23)CC1 | 0
CCOc1ccc(-n2c(SCC(=O)Nc3ccc(S(=O)(=O)Nc4nccs4)cc3)nnc2-c2ccco2)cc1 | 0
CCOc1cc(C(=O)Nc2ccc(S(=O)(=O)Nc3cc(C)on3)cc2)cc(OCC)c1OCC | 61.2 | TbREL1 conf=0
CCOc1ccc(-n2c(COc3ccc(Cl)cc3)nnc2SCC(=O)Nc2ccc(OCc3ccccc3)cc2)cc1 | 0
Cc1cc(C)nc(NC(=S)N2CCN(c3ccc(Cl)c(Cl)c3)CC2)c1 | 0
COC(=O)[C@]12C[C@H](CC(=O)N3CCCCC3)C(=O)N(Cc3ccco3)C1=C[C@H](C1CCCC1)O[C@@H]2C | 0
COC(=O)C1=C(C)N(Cc2ccc(C(F)(F)F)cc2)C(=NCc2ccc(C(F)(F)F)cc2)NC1c1ccccc1C(F)(F)F (stereo unspecified) | 17 | TbREL1 conf=24
COC(=O)CCN(Cc1ccc(OC)cc1OC)S(=O)(=O)c1ccccc1Br | 0
Oc1ccc(Nc2ccccc2F)c2cccnc12 | 17 | TbREL1 conf=0
CCC(=O)NC(c1cccs1)c1ccc2cccnc2c1O (stereo unspecified) | 0
CC(=O)Nc1ccc(OCC(O)CNC2CCCC2)cc1 (stereo unspecified) | 0
SMILES | TbREL1 primary | others
COCCN=C1N[C@@H](c2cccc(C(F)(F)F)c2)C(C(=O)OC)=C(C)N1Cc1ccccc1 | 14 | TbREL1 conf=18
Cc1cc(C)cc(NC(=O)NC2CCN(S(=O)(=O)c3ccc(F)cc3)CC2)c1 | 0
O=C(Nc1ccc(F)cc1)OCc1cn(Cc2cccc(C(F)(F)F)c2)nn1 | 0
CC(C)C[C@H](NC1(C(=O)NC2CCCCC2)CCN(C)CC1)C(=O)NCC(c1ccccc1)c1ccccc1 | 17 | TbREL1 conf=18
COC(=O)CN(c1cc(Cl)ccc1OC)S(=O)(=O)c1ccc(C)cc1 | 0
COC(=O)C1=C(C)N(Cc2ccc(C(F)(F)F)cc2)C(=NCc2ccc3c(c2)OCO3)NC1c1ccccc1C(F)(F)F (stereo unspecified) | 17 | TbREL1 conf=22
CCN(C(=O)[C@@H]1CC(=O)O[C@@H]1c1ccccc1)c1ccccc1 | 0
CCOC(=O)[C@@]12CCC3=C1N(CCC3)C(=O)[C@H](CC(=O)NCCC(C)C)C2 | 0
O=C(O)c1cccc(S(=O)(=O)N(Cc2ccccc2)c2ccc(Cl)cc2)c1 | 0
O=C(OCC#CCSc1nnc(-c2cccc3ccccc23)o1)C1CCCC1 | 0
C#CCOCCOCCOCCNc1nc(N2CCN(C(=O)[C@H]([C@@H](C)CC)n3cc([C@@H](N)CC(C)C)nn3)CC2)nc(N2CCN(C(=O)[C@H](Cc3ccc(O)cc3)n3cc([C@@H](N)CC(C)C)nn3)CC2)n1 | 0
CCOC(=O)CNC(=O)CSc1nc2ccccc2c(=O)n1-c1ccc(Cl)cc1 | 0
Cc1ccnc(NC(=S)N2CCC(Nc3cccc(C(F)(F)F)c3)CC2)c1 | 0
O=C(Cn1nnc(-c2ccncc2)n1)Nc1ccc(Cl)cc1 | 0
COc1cc2c(c(OC)c1OC)CC(c1ccccc1)=C(c1ccccc1)CC2NC(=O)C(F)(F)F (stereo unspecified) | 0
CSc1ccccc1NC(=O)c1cccs1 | 0
CC(=C\C=O)/C(C)=C/CC[C@@H]1O[C@@H]2C[C@@H]3O[C@](C)(C[C@H]4C[C@H](O)[C@@H]5O[C@@H]6C[C@H](O)[C@@H](C)O[C@@]6(C)CC[C@H]5O4)[C@@H](O)CC[C@@]3(C)O[C@H]2[C@@H](O)[C@@H]1C | 0
O=C(CSc1nnc(-c2cccnc2)n1Cc1ccco1)Nc1ccc(Cl)cc1 | 0
COc1ccc(C(=O)O)cc1S(=O)(=O)N(C)CCc1ccccn1 | 0
Cc1ccc(-n2c(SCC(=O)Nc3ccc(Oc4ccccc4)cc3)nnc2-c2cccc(C)c2)cc1 | 0
COC(=O)C1=C(C)N(Cc2ccccc2)C(=NCCCCO)N[C@H]1c1cccc(C(F)(F)F)c1 | 0
COc1ccc(CNCCC(c2ccccc2)c2ccc(OC(C)C)cc2)cc1OC (stereo unspecified) | 0
COc1ccccc1-c1c(C)nn2c(N3CCC(C(N)=O)CC3)cc(C)nc12 | 0
O=Cc1ccc(-c2cccc(C(=O)O)c2)o1 | 0
COc1cccc(CN(C)C(=O)[C@H]2O[C@@H](n3cnc4c(=O)[nH]c(N)nc43)[C@H](O)[C@@H]2O)c1 | 14 | TbREL1 conf=19
SMILES | TbREL1 primary | others
COc1ccc(Cc2c(-c3ccc(Cl)cc3)nc3cc(C)c(Br)c(C)n23)c(C)c1 | 0
Cc1ccc(N2C(=O)c3ccc(C(=O)O)cc3C2=O)cc1C | 0
O=C1CC(N2CCCC2)=NC(=O)N1c1ccc(Br)cc1 | 0
Cc1cc(C)cc(NC(=O)N2CCC(c3nc4ccc(Cl)cc4[nH]3)CC2)c1 | 0
C[C@H]1[C@@H](NCc2ccccc2)CC[C@@]23CCCN2C(=O)CCC[C@@H]13 | 0
COC(=O)[C@]12C[C@H](CC(=O)N3CCCCC3)C(=O)N(Cc3cccc4ccccc34)C1=C[C@H](C(C)C)O[C@@H]2C1CC1 | 0
O=C1NC(c2ccc3c(c2)OCO3)c2c(-c3ccccc3)n[nH]c21 (stereo unspecified) | 0
O=S(=O)(Nc1cccc(-c2cn3c(n2)SCC3)c1)c1ccccc1F | 0
Nc1cccc(-c2nc3ccc(N)cc3s2)c1 | 0
CC(C)Oc1ccc(CNCCC2(C(C)C)CCOC(C)(C)C2)cc1 (stereo unspecified) | 0
O=C(O)COCC(=O)Nc1ccc(-n2cnnn2)cc1 | 12 | TbREL1 conf=0
O=C1CC(=O)N(Cc2cccs2)C(=O)N1 | 0
Nc1ncc(CCN2CCOCC2)c(-c2ccc(F)cc2)n1 | 15 | TbREL1 conf=0
COCCOC(=O)C1=C(C)N(Cc2ccccc2)C(=O)NC1c1cccc(OC)c1OC (stereo unspecified) | 0
COC(=O)[C@]12CCCCC=C1N(Cc1ccc3c(c1)OCO3)C(=O)[C@H](CC(=O)N1CCSCC1)C2 | 0
O=C(NCc1ccco1)O[C@H]1CC[C@@]23CCCN2C(=O)CCC[C@H]3C1 | 0
CC(=O)CSc1nc(N)c(C#N)c(-c2cccs2)c1C#N | 0
Cc1ccc(NC(=S)NNC(=O)CSc2nc3sc4c(c3c(=O)n2-c2ccccc2)CCCC4)cc1 | 0
COc1cc(-n2c(C)nc3cc(C(=O)N4CCCCC4)ccc32)cc(OC)c1OC | 0
COc1cccc(C(=O)NCCS(=O)(=O)NC(C)CCc2ccccc2)c1 (stereo unspecified) | 14 | TbREL1 conf=11
CCC(=O)c1ccc(OC(=O)c2cnccn2)cc1 | 17 | TbREL1 conf=0
CC(C)N(C(=O)CSc1ncnc2sc(-c3ccccc3)cc12)C(C)C | 0

Screening data (PubChem BioAssay)
